“And” between values parts separate entries of the source, which are not always exact repeats. Identical values can stand only once. Results filed as inconclusive are left out. Entries that show only a call come without a potency. Some compounds were tested as several samples or in several runs, with calls that do not always agree. The source made the active and inactive calls. Unless noted, calls come from the whole dose curve.
System: not listed separately
Test: cAMP Responsive Elements (CRE) small molecule antagonists, cell-based qHTS assay (AID 1963591; active = well fitted inhibition curve with a large enough effect in the signal ratio in the repeat runs, not every such curve was filed as active; the % refers to the signal ratio)
Conditions: CRE-bla HEK293T, beta-lactamase FRET ratio; series mostly up to 92.4 µM
Method in brief: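 qHTS in CRE-bla HEK 293T cells: compound in DMSO, then 0.25 uM NKH477 (final), 3 h at 37 °C/5% CO2; beta-lactamase FRET read-out after 2 h substrate incubation.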

| Compound | Potency | activity change, negative = inhibition |
| --- | --- | --- |
| CCC(C)OC(=O)c1ccc(O)cc1 (stereo not drawn) | inactive | – |
| NC(=O)c1ncn([C@@H]2O[C@H](CO)[C@@H](O)[C@H]2O)n1 | inactive | – |
| CC(=O)OCC(=O)[C@@]12N=C(C)O[C@@H]1C[C@H]1[C@@H]3CCC4=CC(=O)C=C[C@]4(C)[C@H]3[C@@H](O)C[C@@]12C | inactive | – |
| CCCCC(CC)COC(=O)C(C#N)=C(c1ccccc1)c1ccccc1 (stereo not drawn) | inactive | – |
| OC1CCCCC1 | inactive | – |
| Cc1cc(=O)[nH]c(=S)[nH]1 | inactive | – |
| COCCOCCOC | inactive | – |
| C=C(C)C(=O)OCCCCCC | inactive | – |
| C=C(C)C1CC=C(C)C(OC(C)=O)C1 (stereo not drawn) | inactive | – |
| C=C1C2CCC(C2)C1(C)C (stereo not drawn) | inactive | – |
| C=CC(C)(CCC=C(C)C)OC(C)=O (stereo not drawn) | inactive | – |
| O=C(Cl)c1c(Cl)c(Cl)c(C(=O)Cl)c(Cl)c1Cl | inactive | – |
| OC(Cn1cncn1)(Cn1cncn1)c1ccc(F)cc1F | inactive | – |
| COC(=O)CCCCC(=O)OC | inactive | – |
| C[C@]12CC[C@@H]3c4ccc(O)cc4CC[C@H]3[C@@H]1CC[C@H]2O | inactive | – |
| CCCN(CCC)C(=O)SCC | inactive | – |
| C=C(C#N)C(=O)OCC | inactive | – |
| C[Si]1(C)O[Si](C)(C)O[Si](C)(C)O[Si](C)(C)O1 | inactive | – |
| CC(=O)Nc1nnc(S(N)(=O)=O)s1 | inactive | – |
| O=[Se](O)O | – | 2.98% [at 18.9 µM] (inactive) |
| CCCCCCCCCCC(CO)CCCCCCCC (stereo not drawn) | inactive | – |
| COC(C)COC(C)COC(C)CO (stereo not drawn) | inactive | – |
| Brc1ccc(Oc2ccc(Br)cc2)cc1 | inactive | – |
| O=C1CCCCCCCCCCCN1 | inactive | – |
| O=C(c1ccc(O)cc1)c1ccc(O)cc1O | inactive | – |
| CC1COC(=O)O1 (stereo not drawn) | inactive | – |
| O=C(CC(C(=O)OC1CCCCC1)S(=O)(=O)O)OC1CCCCC1 (stereo not drawn) | inactive | – |

Molecular target: Beta-2 adrenergic receptor (Homo sapiens) (UniProt P07550)
Sequence (P07550 whole entry, looked up): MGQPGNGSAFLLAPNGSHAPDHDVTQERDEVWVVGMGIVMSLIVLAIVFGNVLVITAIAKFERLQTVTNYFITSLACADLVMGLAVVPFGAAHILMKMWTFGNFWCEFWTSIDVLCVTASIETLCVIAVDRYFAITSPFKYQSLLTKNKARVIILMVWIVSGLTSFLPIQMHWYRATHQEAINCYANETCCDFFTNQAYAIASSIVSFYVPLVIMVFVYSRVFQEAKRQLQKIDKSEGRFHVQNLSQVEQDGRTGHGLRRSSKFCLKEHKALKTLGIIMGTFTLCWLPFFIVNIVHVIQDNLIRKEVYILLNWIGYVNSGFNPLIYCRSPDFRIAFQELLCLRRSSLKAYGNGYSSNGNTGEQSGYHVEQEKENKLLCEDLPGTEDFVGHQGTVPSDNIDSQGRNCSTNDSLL
Test: Adrenergic beta2 receptor (ADRB2) small molecule antagonists, cell-based qHTS assay (AID 1963592); note: nearly all actives have a fitted effect of over 50% in size; note: potency is the fitted concentration of half-maximal effect
Conditions: CHO-ADRB2 cells, isoproterenol-stimulated cAMP HTRF ratio, 0.5 h; series mostly up to 92.4 µM
Method in brief: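 Cells (CHO, stable ADRB2 overexpression) incubated 18-20hr at 37C; compounds added from DMSO; agonist mix (1nM isoproterenol, 100uM IBMX, 25uM Ro-20-1724) added; 0.5hr RT; d2-cAMP and anti-cAMP-cryptate added; 1hr RT; 665/615 nm read.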

| Compound | Potency |
| --- | --- |
| CCC(C)OC(=O)c1ccc(O)cc1 (stereo not drawn) | inactive |
| O=c1n(CC2CO2)c(=O)n(CC2CO2)c(=O)n1CC1CO1 (stereo not drawn) | inactive |
| COc1ccc2c(c1)c(CC(=O)O)c(C)n2C(=O)c1ccc(Cl)cc1 | inactive |
| Oc1c(Cl)cc(Cl)c(Cl)c1Cc1c(O)c(Cl)cc(Cl)c1Cl | inactive and 48.6 µM (active) |
| NC(=O)c1ncn([C@@H]2O[C@H](CO)[C@@H](O)[C@H]2O)n1 | inactive |
| CC(=O)OCC(=O)[C@@]12N=C(C)O[C@@H]1C[C@H]1[C@@H]3CCC4=CC(=O)C=C[C@]4(C)[C@H]3[C@@H](O)C[C@@]12C | inactive |
| CCCCC(CC)COC(=O)C(C#N)=C(c1ccccc1)c1ccccc1 (stereo not drawn) | inactive |
| OC1CCCCC1 | inactive |
| Cc1cc(=O)[nH]c(=S)[nH]1 | inactive |
| O=c1c(O)c(-c2ccc(O)cc2)oc2cc(O)cc(O)c12 | inactive |
| COCCOCCOC | inactive |
| C=C(C)C(=O)OCCCCCC | inactive |
| C=C(C)C1CC=C(C)C(OC(C)=O)C1 (stereo not drawn) | inactive |
| Nc1ncn([C@@H]2O[C@H](CO)[C@@H](O)[C@H]2O)c(=O)n1 | inactive |
| C=C1C2CCC(C2)C1(C)C (stereo not drawn) | inactive |
| COCc1c(C(C)C)nc(C(C)C)c(/C=C/[C@@H](O)C[C@@H](O)CC(=O)O)c1-c1ccc(F)cc1 | inactive |
| CC(=O)Nc1ccc(C(=O)CCl)cc1 | inactive |
| C=CC(C)(CCC=C(C)C)OC(C)=O (stereo not drawn) | inactive |
| C[C@]12C[C@H](O)[C@H]3[C@@H](CCC4=CC(=O)CC[C@@]43C)[C@@H]1CC[C@@H]2C(=O)CO | inactive |
| CCCCCCCC(=O)OC | inactive |

| Compound | Potency |
| --- | --- |
| O=C(Cl)c1c(Cl)c(Cl)c(C(=O)Cl)c(Cl)c1Cl | inactive |
| OC(Cn1cncn1)(Cn1cncn1)c1ccc(F)cc1F | inactive |
| COC(=O)CCCCC(=O)OC | inactive |
| C[C@]12CC[C@@H]3c4ccc(O)cc4CC[C@H]3[C@@H]1CC[C@H]2O | inactive |
| CCCN(CCC)C(=O)SCC | inactive |
| C[Si]1(C)O[Si](C)(C)O[Si](C)(C)O[Si](C)(C)O1 | inactive |
| CC(=O)Nc1nnc(S(N)(=O)=O)s1 | inactive |
| O=[Se](O)O | inactive |
| CCCCCCCCCCC(CO)CCCCCCCC (stereo not drawn) | inactive |
| C#C[C@]1(O)CC[C@H]2[C@@H]3CCC4=Cc5oncc5C[C@]4(C)[C@H]3CC[C@@]21C | inactive |
| COC(C)COC(C)COC(C)CO (stereo not drawn) | inactive |
| Brc1ccc(Oc2ccc(Br)cc2)cc1 | inactive |
| O=C1CCCCCCCCCCCN1 | inactive |
| O=C(c1ccc(O)cc1)c1ccc(O)cc1O | inactive |
| CCCC(O)C(CC)CO (stereo not drawn) | inactive |
| CC(=O)Oc1ccc(C(c2ccc(OC(C)=O)cc2)c2ccccn2)cc1 | inactive |
| CC1COC(=O)O1 (stereo not drawn) | inactive |
| CC(=O)O[C@]1(C(C)=O)CC[C@H]2[C@@H]3C=C(Cl)C4=CC(=O)CC[C@]4(C)[C@H]3CC[C@@]21C | inactive |
| O=C(CC(C(=O)OC1CCCCC1)S(=O)(=O)O)OC1CCCCC1 (stereo not drawn) | inactive |

Molecular target: Beta-2 adrenergic receptor (Homo sapiens) (UniProt P07550)
Test: Adrenergic beta2 receptor (ADRB2) small molecule agonists, cell-based qHTS assay (AID 1963593);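 note: CHO cells stably overexpressing human ADRB2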
Conditions: CHO-ADRB2 cells, cAMP HTRF, 30 min; series mostly up to 92.4 µM
Method in brief: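 CHO cells stably over-expressing ADRB2 were plated overnight at 37C, then dosed with compounds plus a stimulation mix containing 100uM IBMX and 25uM Ro-20-1724 for 0.5hr at room temperature. cAMP was measured by HTRF competition, 1hr.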

| Compound | Potency |
| --- | --- |
| NC(=O)c1ncn([C@@H]2O[C@H](CO)[C@@H](O)[C@H]2O)n1 | inactive |
| CCCCC(CC)COC(=O)C(C#N)=C(c1ccccc1)c1ccccc1 (stereo not drawn) | inactive |
| OC1CCCCC1 | inactive |
| Cc1cc(=O)[nH]c(=S)[nH]1 | inactive |
| COCCOCCOC | inactive |
| C=C(C)C1CC=C(C)C(OC(C)=O)C1 (stereo not drawn) | inactive |
| COCc1c(C(C)C)nc(C(C)C)c(/C=C/[C@@H](O)C[C@@H](O)CC(=O)O)c1-c1ccc(F)cc1 | inactive |
| C=CC(C)(CCC=C(C)C)OC(C)=O (stereo not drawn) | inactive |
| C[C@]12C[C@H](O)[C@H]3[C@@H](CCC4=CC(=O)CC[C@@]43C)[C@@H]1CC[C@@H]2C(=O)CO | inactive |
| OC(Cn1cncn1)(Cn1cncn1)c1ccc(F)cc1F | inactive |
| C[C@]12CC[C@@H]3c4ccc(O)cc4CC[C@H]3[C@@H]1CC[C@H]2O | inactive |
| CCCN(CCC)C(=O)SCC | inactive |
| C[Si]1(C)O[Si](C)(C)O[Si](C)(C)O[Si](C)(C)O1 | inactive |
| CC(=O)Nc1nnc(S(N)(=O)=O)s1 | inactive |
| COC(C)COC(C)COC(C)CO (stereo not drawn) | inactive |
| Brc1ccc(Oc2ccc(Br)cc2)cc1 | inactive |
| O=C1CCCCCCCCCCCN1 | inactive |
| CCCC(O)C(CC)CO (stereo not drawn) | inactive |
| CC(=O)Oc1ccc(C(c2ccc(OC(C)=O)cc2)c2ccccn2)cc1 | inactive |
| CC1COC(=O)O1 (stereo not drawn) | inactive |
| CC(=O)O[C@]1(C(C)=O)CC[C@H]2[C@@H]3C=C(Cl)C4=CC(=O)CC[C@]4(C)[C@H]3CC[C@@]21C | inactive |
| O=C(CC(C(=O)OC1CCCCC1)S(=O)(=O)O)OC1CCCCC1 (stereo not drawn) | inactive |

Source: PubChem BioAssay (Tox21)
